Laboratory results: PubChem BioAssay (EPA / NIEHS)
Active and inactive are the calls of the source. Rule for the calls: active = hit-call score of the fitted dose curve at least 0.9, where 1 is the maximum; inactive = score below 0.9.

Tests used:
Settings in all cases: mRNA level, 48 h; actives raise or lower the signal
[1] = read-out: Apoptosis regulator Bcl-2 (Homo sapiens) (UniProt P10415); experiment: LTEA_HepaRG_BCL2: Life Technologies and Expression Analysis (LTEA) Assay for Bcl-2 gene using HepaRG (AID 2283475)
In short: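 Plated human HepaRG cells are exposed to test chemicals for 48 h across eight concentrations from 100 uM downward in half-log steps (0.5% DMSO). BCL2 expression is then measured by qRT-PCR with housekeeping normalisation and fitted bidirectionally against vehicle.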

[2] = read-out: Bcl-2 (BID) gene, BID (gene 637); experiment: LTEA_HepaRG_BID: Life Technologies and Expression Analysis (LTEA) Assay for Bcl-2 (BID) gene using HepaRG (AID 2283476)
In short: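 Cells are plated, cultured 48 h, switched to serum-free induction medium, then dosed 48 h (100 uM top, half-log steps, 0.5% DMSO). RNA is isolated and BID expression read by qRT-PCR.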

[3] = read-out: Caspase-3 (Homo sapiens) (UniProt P42574); experiment: LTEA_HepaRG_CASP3: Life Technologies and Expression Analysis (LTEA) Assay for cysteine-aspartic acid protease (CASP3) using HepaRG (AID 2283477)
In short: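 In HepaRG liver cells dosed for 48 h at up to 100 uM (eight-point, duplicate), CASP3 expression changes are scored by qRT-PCR. Activity is fitted in both directions with 0.5% DMSO as baseline.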

[4] = read-out: Cytochrome P450 (CYP24A1), CYP24A1 (gene 1591); experiment: LTEA_HepaRG_CYP24A1: Life Technologies and Expression Analysis (LTEA) Assay for Cytochrome P450 (CYP24A1) using HepaRG (AID 2283478)
In short: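 Human liver HepaRG cultures receive each chemical for 48 h across an eight-point half-log series topping at 100 uM in 0.5% DMSO. Induction or suppression of CYP24A1 mRNA is scored relative to vehicle after housekeeping-gene normalization.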

[5] = read-out: Cytochrome P450 (CYP1A2), CYP1A2 (gene 1544); experiment: LTEA_HepaRG_CYP1A2: Life Technologies and Expression Analysis (LTEA) Assay for Cytochrome P450 (CYP1A2) using HepaRG (AID 2283479)
In short: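 Assesses CYP1A2 mRNA in human HepaRG liver cells after 48 h chemical exposure at up to 100 uM. Values come from qRT-PCR with bidirectional curve fitting relative to DMSO.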

[6] = read-out: cysteine-aspartic acid protease (CASP8), CASP8 (gene 841); experiment: LTEA_HepaRG_CASP8: Life Technologies and Expression Analysis (LTEA) Assay for cysteine-aspartic acid protease (CASP8) using HepaRG (AID 2283480)
In short: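 qRT-PCR readout of CASP8 mRNA, normalized to three housekeeping genes, after 48 h chemical exposure of HepaRG cells; 8-point half-log series, top 100 uM, 0.5% DMSO vehicle. Bidirectional curve fitting against DMSO baseline.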

[7] = read-out: Cytochrome P450 (CYP2B6), CYP2B6 (gene 1555); experiment: LTEA_HepaRG_CYP2B6: Life Technologies and Expression Analysis (LTEA) Assay for Cytochrome P450 (CYP2B6) using HepaRG (AID 2283481)
In short: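 Using 48 h treatment of HepaRG cells in serum-free induction medium, concentrations spanned half-log steps from 100 uM in 0.5% DMSO vehicle. CYP2B6 mRNA induction or loss is scored by qRT-PCR against DMSO.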

[8] = read-out: Cytochrome P450 2C19 (Homo sapiens) (UniProt P33261); experiment: LTEA_HepaRG_CYP2C19: Life Technologies and Expression Analysis (LTEA) Assay for CYP2C19 using HepaRG (AID 2283482)
In short: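 Human HepaRG liver cells received test chemicals for 48 h (highest 100 uM, half-log dilutions in 0.5% DMSO). CYP2C19 mRNA induction or loss is read by multiplexed qRT-PCR and fitted in both directions versus vehicle.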

[9] = read-out: CYP2C8 (gene 1558); experiment: LTEA_HepaRG_CYP2C8: Life Technologies and Expression Analysis (LTEA) Assay for CYP2C8 using HepaRG (AID 2283483)
In short: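 HepaRG (human liver line), 48 h chemical exposure, 8-pt half-log series from 100 uM, 0.5% DMSO vehicle. Readout: CYP2C8 transcript by qRT-PCR, housekeeping-normalized. Bidirectional fit vs DMSO baseline.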

[10] = read-out: CYP2C9 (gene 1559); experiment: LTEA_HepaRG_CYP2C9: Life Technologies and Expression Analysis (LTEA) Assay for CYP2C9 using HepaRG (AID 2283484)
In short: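 HepaRG, 48 h dosing, 8-pt half-log series, top 100 uM, 0.5% DMSO vehicle. Read-out: CYP2C9 transcript by TaqMan qRT-PCR, housekeeping-normalized (ACTB/GAPDH/POLR2A). Gain or loss fitted vs DMSO baseline.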

Measured: AC50

Sequence of Cytochrome P450 2C19 (Homo sapiens) (P33261 whole entry, looked up): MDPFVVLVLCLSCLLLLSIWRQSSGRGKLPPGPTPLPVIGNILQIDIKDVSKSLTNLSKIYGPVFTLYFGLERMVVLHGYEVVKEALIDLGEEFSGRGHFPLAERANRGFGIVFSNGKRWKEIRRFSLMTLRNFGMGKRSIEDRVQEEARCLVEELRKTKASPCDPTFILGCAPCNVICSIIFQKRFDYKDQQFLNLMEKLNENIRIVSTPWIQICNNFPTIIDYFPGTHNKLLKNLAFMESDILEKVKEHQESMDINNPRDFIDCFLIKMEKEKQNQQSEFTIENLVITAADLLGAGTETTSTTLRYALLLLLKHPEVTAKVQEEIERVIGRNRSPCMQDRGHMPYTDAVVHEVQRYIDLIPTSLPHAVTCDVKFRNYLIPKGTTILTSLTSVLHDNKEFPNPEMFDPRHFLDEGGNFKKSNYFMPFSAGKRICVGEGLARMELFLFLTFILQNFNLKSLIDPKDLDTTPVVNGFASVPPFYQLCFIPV
Sequence of Apoptosis regulator Bcl-2 (Homo sapiens) (P10415 whole entry, looked up): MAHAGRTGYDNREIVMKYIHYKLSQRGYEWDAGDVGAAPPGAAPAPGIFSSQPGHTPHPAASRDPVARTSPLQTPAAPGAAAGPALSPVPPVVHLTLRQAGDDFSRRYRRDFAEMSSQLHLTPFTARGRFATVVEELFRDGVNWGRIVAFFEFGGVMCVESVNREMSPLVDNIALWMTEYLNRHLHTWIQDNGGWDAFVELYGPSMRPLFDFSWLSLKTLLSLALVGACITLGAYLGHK
Sequence of Caspase-3 (Homo sapiens) (P42574 whole entry, looked up): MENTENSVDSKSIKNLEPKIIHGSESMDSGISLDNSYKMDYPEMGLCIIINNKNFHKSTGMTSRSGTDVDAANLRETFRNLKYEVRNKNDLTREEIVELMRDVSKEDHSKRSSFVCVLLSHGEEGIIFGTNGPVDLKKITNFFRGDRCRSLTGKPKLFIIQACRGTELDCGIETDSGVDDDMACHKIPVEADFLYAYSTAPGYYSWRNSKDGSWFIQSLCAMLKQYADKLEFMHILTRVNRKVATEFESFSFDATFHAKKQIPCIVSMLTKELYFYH

CNCc1ccc(NC(=O)c2c[nH]c3c2C(=O)CCC3)cc1
active: [5] 73.2 µM
inactive: all other assays above

Cn1c(=O)cc(Oc2ccc(F)cc2F)c2cnc(NCC(C)(C)O)nc21
active: [5] 16 µM | [7] 6.6 µM | [8] 14.6 µM
inactive: all other assays above

CCn1nc(Cc2ccccc2)cc1C1CCN(C[C@H]2C[C@H](N(C)[C@@H](C(=O)O)C(C)C)C[C@@H]2c2cccc(F)c2)CC1
active: [5] 79.9 µM | [7] 13.7 µM | [8] 17.6 µM | [9] 24.6 µM | [10] 27.8 µM
inactive: all other assays above

CCCN(C1CCN(C(=O)C2CCNCC2)CC1)[C@@H]1CCc2ccc(OC)cc2C1
active: [5] 84.3 µM | [7] 87.9 µM | [8] 86.3 µM | [9] 86.5 µM | [10] 80.3 µM
inactive: all other assays above

C1N2CN3CN1CN(C2)C3
active: [5] 68.7 µM
inactive: all other assays above

CCOC(=O)CC(CC(=O)OCC)(OC(C)=O)C(=O)OCC
active: [5] 20.5 µM
inactive: all other assays above

CCNc1ccccc1
active: [5] 16.5 µM | [7] 28.3 µM
inactive: all other assays above

CCOc1cccc(-n2cc(C(=O)N3CCN(c4cc(C(=O)O)c5ccccc5c4)CC3)nc2-c2ccc(C)cc2)c1
active: [1] 84.5 µM | [2] 80.7 µM | [3] 82.9 µM | [5] 27.7 µM | [6] 87.9 µM | [7] 26.5 µM | [8] 32.6 µM | [9] 25.6 µM | [10] 31.6 µM
inactive: [4]

C[C@](N)(Cc1ccc(O)c(O)c1)C(=O)O
inactive: all assays above

Nc1ccc(Nc2ccccc2)cc1
active: [5] 4.54 µM | [7] 33.7 µM
inactive: all other assays above

CCCCCCCCCCCCc1ccccc1
inactive: all assays above

Clc1nc(Cl)c(Cl)c(Cl)c1Cl
inactive: all assays above

CCOCCO
inactive: all assays above

CN(C)c1ccc(N=NS(=O)(=O)O)cc1
active: [5] 13.8 µM | [9] 2.62 µM
inactive: all other assays above

CC(C)=CCCC(C)=CC=O
active: [7] 50 µM
inactive: all other assays above

Cc1ccc(S(=O)(=O)O)cc1C
inactive: all assays above

CCCC(=O)OCC
inactive: all assays above

CC[C@H](C)C(=O)O[C@H]1C[C@@H](C)C=C2C=C[C@H](C)[C@H](CC[C@@H]3C[C@@H](O)CC(=O)O3)[C@H]21
active: [5] 6.18 µM
not listed: [8] | [10]
inactive: all other assays above

CCCCCCc1ccc(O)cc1O
inactive: all assays above

CNS(=O)(=O)c1cc(C(=O)N2CCC(CCN3C4CCC3CC(n3c(C)nc5ccccc53)C4)(c3cccc(F)c3)CC2)c(Cl)cc1F (stereo not given)
inactive: [2] | [3] | [4] | [6]
active: [1] 27.4 µM | [5] 27.2 µM | [7] 21.7 µM | [8] 50 µM | [9] 25.7 µM | [10] 19.2 µM

Cc1[nH]cnc1C[C@H]1CCc2c(C)c3ccccc3n2C1=O
inactive: [2] | [3] | [4]
active: [1] 24.1 µM | [5] 5.56 µM | [6] 66.7 µM | [7] 29 µM | [8] 30.6 µM | [9] 22.9 µM | [10] 28.7 µM

COc1ccc(/C=C/S(=O)(=O)NC(=O)c2ccc(C)cc2Cl)cc1
active: [7] 89.8 µM
inactive: all other assays above

Cn1cnc([N+](=O)[O-])c1Sc1ncnc2nc[nH]c12
active: [5] 0.9 µM | [7] 5.23 µM | [9] 7.61 µM | [10] 9.87 µM
not listed: [8]
inactive: all other assays above

CC(C)=CCC/C(C)=C\CO
inactive: [1] | [2] | [3] | [6]

O=C(O)c1cccc(Oc2ccccc2)c1
active: [5] 30 µM | [7] 34.7 µM | [8] 31.2 µM
inactive: all other assays above

CC(C)=CCC/C(C)=C/CO
inactive: [1] | [2] | [3] | [6]

C1=CCCC=CCCC=CCC1
not listed: [4]
inactive: all other assays above

NC(=O)NO
inactive: [1] | [2] | [3] | [6]

CCOC(=O)COc1ccc2c(c1)CC(NCC(O)c1cccc(Cl)c1)CC2 (stereo not given)
active: [1] 45.8 µM | [7] 0.947 µM
inactive: all other assays above

CC(O)CN(CCN(CC(C)O)CC(C)O)CC(C)O (stereo not given)
active: [1] 12.7 µM | [5] 50 µM | [9] 12.6 µM
inactive: all other assays above

O=c1[nH]c2ccc(S(=O)CCN3CCC(Cc4ccc(F)cc4)CC3)cc2o1 (stereo not given)
active: [7] 82.3 µM | [9] 78.5 µM | [10] 71.1 µM
not listed: [8]
inactive: all other assays above

O=C(O)CC(O)C(=O)O (stereo not given)
inactive: all assays above

O=P(OC(CCl)CCl)(OC(CCl)CCl)OC(CCl)CCl
inactive: [3] | [4]
active: [1] 88.3 µM | [2] 0.232 µM | [5] 80 µM | [6] 0.209 µM | [8] 84.9 µM | [9] 89.6 µM | [10] 76.3 µM

CC/C(=C\C(=N/O)C(N)=O)C(C)[N+](=O)[O-] (stereo not given)
active: [5] 26.5 µM
inactive: all other assays above

Cc1ccc(O)cc1
inactive: [1] | [2] | [3] | [6]

COCCOCCOCCOC
inactive: all assays above

CC[C@H]1OC(=O)[C@H](C)[C@@H](O[C@H]2C[C@@](C)(OC)[C@@H](O)[C@H](C)O2)[C@H](C)[C@@H](O[C@@H]2O[C@H](C)C[C@H](N(C)C)[C@H]2O)[C@](C)(O)C[C@@H](C)C(=O)[C@H](C)[C@@H](O)[C@]1(C)O
active: [5] 59.1 µM | [7] 5.59 µM
inactive: all other assays above

O=C(O)c1cc(N=Nc2ccc(S(=O)(=O)Nc3ccccn3)cc2)ccc1O
active: [5] 75.7 µM
inactive: all other assays above

CCCCC(CC)COC(=O)CCCCCCCCC(=O)OCC(CC)CCCC (stereo not given)
inactive: all assays above

Nc1nc2ncc(CNc3ccc(C(=O)N[C@@H](CCC(=O)O)C(=O)O)cc3)nc2c(=O)[nH]1
inactive: all assays above

CCOC(=O)c1ccc(C2CCC(NC[C@H](O)COc3ccc(O)c(NS(C)(=O)=O)c3)CC2)cc1 (stereo not given in full)
active: [1] 2.75 µM
inactive: all other assays above

O=C(CCCCCCCCc1cccnc1)N1CCC(C=C(c2ccccc2)c2ccccc2)CC1
active: [1] 16.6 µM | [3] 61.9 µM | [5] 17 µM | [7] 12.3 µM | [8] 34.9 µM | [9] 29.7 µM | [10] 31.2 µM
inactive: [2] | [4] | [6]

CC(C)CC(C)(O)C#CC(C)(O)CC(C)C (stereo not given)
active: [7] 21.9 µM | [8] 29.5 µM
inactive: all other assays above
